Records with an inconclusive call do not appear. Calls of active or inactive are those of the source. Unless noted, calls come from the whole dose curve; as a rule, active = well fitted curve in the direction sought with a large enough effect in the repeat runs; inconclusive = weak or mixed curves; inactive = no such curve, though single readings can be large; an effect the other way counts as inactive or inconclusive.
Legend:
[1] = qHTS assay to identify aromatase inhibitors - cell viability counter screen (AID 743084);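 note: cells stimulated with testosterone during compound exposure; nearly all actives have a fitted effect of over 55% in size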
[2] = qHTS assay to identify small molecule that activate the aryl hydrocarbon receptor (AhR) signaling pathway - cell viability counter screen (AID 743086);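 note: HepG2 liver cells carrying the AhR DRE luciferase reporter; series mostly up to about 70 µM; nearly all actives have a fitted effect of over 45% in size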
Outline: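 Cytotoxicity counter screen: CellTiter-Fluor signal (30 min, 37 C) in 4000 HepG2 cells/well carrying the DRE-luciferase reporter, following 24 h compound exposure at 37 C.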

[3] = biological target: Peroxisome proliferator-activated receptor gamma (Homo sapiens) (UniProt P37231); assay: qHTS assay to identify small molecule agonists of the peroxisome proliferator-activated receptor gamma (PPARg) signaling pathway (AID 743094; active = well fitted activation curve with a large enough effect in the signal ratio in the repeat runs, not every such curve was filed as active; the % refers to the signal ratio)
Sequence of Peroxisome proliferator-activated receptor gamma (Homo sapiens) (P37231 whole entry, looked up): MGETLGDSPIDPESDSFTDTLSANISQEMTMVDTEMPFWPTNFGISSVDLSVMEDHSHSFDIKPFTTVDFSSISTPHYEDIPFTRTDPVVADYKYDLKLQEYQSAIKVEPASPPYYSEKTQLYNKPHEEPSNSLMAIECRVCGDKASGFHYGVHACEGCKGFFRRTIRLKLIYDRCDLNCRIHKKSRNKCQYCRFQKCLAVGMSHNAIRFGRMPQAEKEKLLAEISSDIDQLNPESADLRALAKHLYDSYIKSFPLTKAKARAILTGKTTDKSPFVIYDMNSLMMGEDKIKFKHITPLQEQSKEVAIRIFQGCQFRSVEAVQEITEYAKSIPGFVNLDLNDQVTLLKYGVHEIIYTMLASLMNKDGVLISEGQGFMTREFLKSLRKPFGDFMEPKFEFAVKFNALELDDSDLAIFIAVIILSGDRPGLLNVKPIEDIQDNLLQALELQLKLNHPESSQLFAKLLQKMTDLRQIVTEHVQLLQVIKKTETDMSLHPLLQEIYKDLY
Outline: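 Cells from the PPARg UAS-bla HEK293H line are plated and incubated 5 h at 37C. Compounds in DMSO are pinned in and left 17 h at 37C. LiveBLAzer B/G substrate is then added for 1 h at room temperature before fluorescence is measured.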

[4] = qHTS assay for small molecule agonists of the antioxidant response element (ARE) signaling pathway - cell viability counter screen (AID 743203; calls by dose curve; note: nearly all actives have a fitted effect of over 55% in size)
Outline: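 Cytotoxicity was tested in parallel with the ARE reporter screen. ARE-bla HepG2 cells were exposed to compounds for 16 hrs, and viability was taken from CellTiter-Glo luminescence.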

[5] = qHTS assay for small molecule activators of the heat shock response signaling pathway - cell viability counter screen (AID 743209); note: nearly all actives have a fitted effect of over 50% in size
Outline: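 Cytotoxicity counter screen run in parallel with the HSE beta-lactamase reporter, using the same wells. HeLa HSE-bla cells received compound for 5 h at 37 C; ATP-based CellTiter-Glo luminescence was measured after 30 min at room temperature.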

[6] = qHTS assay for small molecule activators of the heat shock response signaling pathway (AID 743210; active = well fitted activation curve with a large enough effect in the signal ratio in the repeat runs, with a control signal flat, not every such curve was filed as active; the % refers to the signal ratio; note: series mostly up to about 63 µM)
Outline: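 Compound exposure lasted 5 h at 37 C in HeLa cells carrying a heat-shock-element-driven beta-lactamase reporter. Read-out: fluorescence intensity after 2.5 h room-temperature loading with LiveBLAzer B/G FRET substrate.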

[7] = qHTS assay to identify small molecule agonists of the peroxisome proliferator-activated receptor delta (PPARd) signaling pathway - cell viability counter screen (AID 743211); note: nearly all actives have a fitted effect of over 55% in size
Outline: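 Counter screen for cytotoxicity run in parallel with the PPARd reporter screen. Beta-lactamase reporter HEK293H cells exposed to compounds 17 h; ATP-based CellTiter-Glo luminescence quantified viability.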

[8] = biological target: Peroxisome proliferator-activated receptor delta (Homo sapiens) (UniProt Q03181); assay: qHTS assay to identify small molecule antagonists of the peroxisome proliferator-activated receptor delta (PPARd) signaling pathway (AID 743215; active = well fitted inhibition curve with a large enough effect in the signal ratio in the repeat runs, not every such curve was filed as active; the % refers to the signal ratio;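 note: cells stimulated with agonist L165041 at 300 nM final during compound exposure; series mostly up to about 62 µM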)
Sequence of Peroxisome proliferator-activated receptor delta (Homo sapiens) (Q03181 whole entry, looked up): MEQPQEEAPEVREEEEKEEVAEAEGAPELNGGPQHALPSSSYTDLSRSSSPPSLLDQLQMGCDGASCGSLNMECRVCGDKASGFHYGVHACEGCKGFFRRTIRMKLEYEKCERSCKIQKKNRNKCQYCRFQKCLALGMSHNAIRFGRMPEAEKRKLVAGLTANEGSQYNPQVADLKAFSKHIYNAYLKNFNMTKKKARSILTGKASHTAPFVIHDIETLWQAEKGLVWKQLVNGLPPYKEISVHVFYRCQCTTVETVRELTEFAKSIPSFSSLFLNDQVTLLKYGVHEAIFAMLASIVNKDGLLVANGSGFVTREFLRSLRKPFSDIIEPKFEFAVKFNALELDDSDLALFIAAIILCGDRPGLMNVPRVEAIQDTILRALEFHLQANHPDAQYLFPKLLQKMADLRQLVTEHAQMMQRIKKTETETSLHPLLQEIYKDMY
Outline: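 Cells: HEK293H with a UAS-driven beta-lactamase reporter responsive to PPARd. Compounds were co-added with L165041 (300 nM, final) and incubated 17 h at 37 C before a 2 h room-temperature FRET substrate step and fluorescence reading.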

[9] = biological target: Bile acid receptor (Homo sapiens) (UniProt Q96RI1); assay: qHTS assay to identify small molecule agonists of the farnesoid-X-receptor (FXR) signaling pathway (AID 743220; active = well fitted activation curve with a large enough effect in the signal ratio in the repeat runs, not every such curve was filed as active; the % refers to the signal ratio)
Sequence of Bile acid receptor (Homo sapiens) (Q96RI1 whole entry, looked up): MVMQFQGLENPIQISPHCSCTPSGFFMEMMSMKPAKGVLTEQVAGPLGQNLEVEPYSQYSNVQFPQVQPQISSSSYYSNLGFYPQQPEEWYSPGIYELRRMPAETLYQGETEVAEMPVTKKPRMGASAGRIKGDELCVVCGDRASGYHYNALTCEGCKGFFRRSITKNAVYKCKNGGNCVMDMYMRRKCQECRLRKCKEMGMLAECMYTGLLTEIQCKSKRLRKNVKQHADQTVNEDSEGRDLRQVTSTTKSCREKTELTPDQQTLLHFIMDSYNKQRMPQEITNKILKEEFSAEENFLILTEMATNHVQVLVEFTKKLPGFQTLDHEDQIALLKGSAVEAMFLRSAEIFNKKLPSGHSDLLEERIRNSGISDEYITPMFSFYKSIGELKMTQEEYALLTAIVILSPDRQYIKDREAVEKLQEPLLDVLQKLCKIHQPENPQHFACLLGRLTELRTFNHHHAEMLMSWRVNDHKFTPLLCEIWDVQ
Outline: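 FXR-UAS-bla HEK 293T cells carrying a UAS-driven beta-lactamase reporter were plated for 5 h at 37C/5% CO2, then exposed to DMSO-dissolved Tox21 10K compounds for 16 h at 37C. A LiveBLAzer B/G FRET substrate was loaded for 2 h at room temperature before fluorescence reading.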

[10] = qHTS assay to identify small molecule antagonists of the farnesoid-X-receptor (FXR) signaling pathway - cell viability counter screen (AID 743221; active = well fitted cell-killing curve with a large enough effect in the repeat runs, not every such curve was filed as active; note: nearly all actives have a fitted effect of over 50% in size)
Outline: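 Multiplexed counter screen: viability of FXR-bla HEK 293T cells under agonist stimulation by chenodeoxycholic acid (50 uM, final) and test compound for 16 h at 37 C, measured by CellTiter-Glo luminescence in the reporter wells.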

[11] = biological target: Vitamin D3 receptor (Homo sapiens) (UniProt P11473); assay: qHTS assay to identify small molecule agonists of the vitamin D receptor (VDR) signaling pathway (AID 743222; calls by dose curve)
Sequence of Vitamin D3 receptor (Homo sapiens) (P11473 whole entry, looked up): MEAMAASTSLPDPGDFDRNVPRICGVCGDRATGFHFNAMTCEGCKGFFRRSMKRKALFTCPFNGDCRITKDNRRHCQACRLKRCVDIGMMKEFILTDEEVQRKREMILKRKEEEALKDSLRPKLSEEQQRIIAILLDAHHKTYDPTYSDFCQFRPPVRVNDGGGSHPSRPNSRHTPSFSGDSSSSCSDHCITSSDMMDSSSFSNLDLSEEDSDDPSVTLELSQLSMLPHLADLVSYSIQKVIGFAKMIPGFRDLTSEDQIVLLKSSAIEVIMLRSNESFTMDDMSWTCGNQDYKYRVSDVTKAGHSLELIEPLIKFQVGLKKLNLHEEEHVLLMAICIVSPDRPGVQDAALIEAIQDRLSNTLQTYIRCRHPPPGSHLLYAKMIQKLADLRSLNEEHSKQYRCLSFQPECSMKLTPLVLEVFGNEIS
Outline: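 Cells carrying a VDR-driven beta-lactamase reporter are seeded at 2,000 per well and rested 4 h. Compounds in DMSO are added for 16 h at 37C, and FRET substrate fluorescence is measured after 2 h at room temperature.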

[12] = biological target: Vitamin D3 receptor (Homo sapiens) (UniProt P11473); assay: qHTS assay to identify small molecule antagonists of the vitamin D receptor (VDR) signaling pathway (AID 743223; active = well fitted inhibition curve with a large enough effect in the signal ratio in the repeat runs, not every such curve was filed as active; the % refers to the signal ratio)
Outline: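 Cells carrying a VDR-driven beta-lactamase reporter (VDR-bla) were co-treated with compound and 3 nM final 1alpha,25-dihydroxyvitamin D3 for 16 h at 37C; reporter activity was measured as FRET substrate fluorescence after 2 h at room temperature.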

[13] = qHTS assay to identify small molecule antagonists of the peroxisome proliferator-activated receptor gamma (PPARg) signaling pathway - cell viability counter screen (AID 743194); settings: Potency: co-treated with 50 nM rosiglitazone; note: nearly all actives have a fitted effect of over 55% in size
Outline: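 Viability was measured as CellTiter-Glo luminescence in GeneBLAzer PPARg UAS-bla HEK293H cells. These cells had been exposed 17 h at 37 C to compounds together with rosiglitazone at 50 nM final, with the beta-lactamase readout taken in the same wells.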

[14] = biological target: Peroxisome proliferator-activated receptor delta (Homo sapiens) (UniProt Q03181); assay: qHTS assay to identify small molecule agonists of the peroxisome proliferator-activated receptor delta (PPARd) signaling pathway (AID 743212; calls by dose curve)
Outline: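 Beta-lactamase reporter readout: a ratiometric FRET signal from the LiveBLAzer substrate after 2 h at room temperature. Compound exposure at 37 °C in PPARδ-bla HEK293H cells driven by an upstream activator sequence.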

[15] = qHTS assay to identify small molecule agonists of the farnesoid-X-receptor (FXR) signaling pathway - cell viability counter screen (AID 743218); note: nearly all actives have a fitted effect of over 45% in size
Outline: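 Cells were seeded, left 5 h at 37 C and 5% CO2, then dosed with compound in DMSO for 16 h. After the beta-lactamase FRET read, CellTiter-Glo was added and luminescence measured 30 min later.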

[16] = biological target: Peroxisome proliferator-activated receptor gamma (Homo sapiens) (UniProt P37231); assay: qHTS assay to identify small molecule antagonists of the peroxisome proliferator-activated receptor gamma (PPARg) signaling pathway (AID 743191; calls by dose curve; note: series mostly up to about 63 µM; nearly all actives have a fitted effect of over 30% in size)
Outline: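 Beta-lactamase reporter under UAS control in HEK293H PPARg-bla cells; compound treatment 17 h at 37C. Read-out: fluorescence intensity after 1 h room-temperature incubation with LiveBLAzer B/G FRET substrate.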

[17] = qHTS assay for small molecule agonists of the antioxidant response element (ARE) signaling pathway (AID 743202; active = well fitted activation curve with a large enough effect in the signal ratio in the repeat runs, not every such curve was filed as active; the % refers to the signal ratio)
Outline: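 After 16 hours of compound treatment at 37 C, HepG2 cells with a stably integrated ARE-driven beta-lactamase reporter were loaded 2 hours at room temperature with LiveBLAzer B/G FRET substrate and fluorescence intensity measured.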

[18] = qHTS assay to identify small molecule antagonists of the peroxisome proliferator-activated receptor delta (PPARd) signaling pathway - cell viability counter screen (AID 743213); note: nearly all actives have a fitted effect of over 50% in size
Outline: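 CellTiter-Glo was added to PPARd-bla HEK293H wells following 17 h compound treatment in the presence of 300 nM L165041. Luminescence was recorded after 30 min at room temperature.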

[19] = biological target: Bile acid receptor (Homo sapiens) (UniProt Q96RI1); assay: qHTS assay to identify small molecule antagonists of the farnesoid-X-receptor (FXR) signaling pathway (AID 743217; active = well fitted inhibition curve with a large enough effect in the signal ratio in the repeat runs, not every such curve was filed as active; the % refers to the signal ratio)
Outline: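 Cells carrying a UAS-driven beta-lactamase reporter (GeneBLAzer FXR-UAS-bla HEK 293T) were plated and rested 5 h at 37 °C. Compounds in DMSO were added alongside chenodeoxycholic acid agonist at 50 uM final and left 16 h at 37 °C before FRET substrate readout.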

Measured: Potency

CCCSP(=O)(OCC)Oc1ccc(Br)cc1Cl (configuration not stated)
not listed: [13] | [14] | [15] | [16] | [17] | [18] | [19]
inactive: all other assays above

Cc1nc(N)nc(N)n1
not listed: [3] | [8] | [9] | [16] | [17] | [18] | [19]
inactive: all other assays above

Cc1ccccc1CO[C@@H]1C[C@@]2(C(C)C)CC[C@]1(C)O2
not listed: [3] | [9] | [14] | [19]
inactive: all other assays above

COc1ncc(F)c2nc(S(=O)(=O)Nc3c(F)cccc3F)nn12
not listed: [3] | [9] | [11] | [12] | [16] | [17] | [19]
inactive: all other assays above

Nc1cnn(-c2ccccc2)c(=O)c1Cl
not listed: [9] | [12] | [14] | [16] | [17] | [19]
inactive: all other assays above

c1cc[c]([Hg][c]2ccccc2)cc1
inactive: [1] | [2] | [3] | [5] | [6] | [14] | [18] | [10] | [11]

N#CCBr
not listed: [3] | [8] | [9] | [14] | [16]
inactive: all other assays above

O=C(CCCN1CCC(n2c(=O)[nH]c3ccccc32)CC1)c1ccc(F)cc1
not listed: [8] | [9] | [12] | [14] | [16] | [17] | [19]
inactive: all other assays above

Cc1ncc2n1-c1ccc(Cl)cc1C(c1ccccc1F)=NC2
not listed: [3] | [8] | [9] | [14] | [17] | [19]
inactive: all other assays above
